Measurements: PubChem BioAssay AID623997 (National Center for Advancing Translational Sciences (NCATS), 2012)
Results filed as inconclusive are left out. Unmarked numbers belong to inactive results. The source made the active and inactive calls. The rule behind the calls is not given here.

assay: qHTS Assay for Inhibitors of Influenza NS1 Protein Function: Mammalian Cell Viability; conditions: NS1 counter-screen; at 100 µM (top of the series)
Source text: Influenza is a world-wide public health problem and emerging forms of the virus have the potential to cause a pandemic of equal or greater magnitude to the outbreaks recorded in 1918, 1957 or 1968. Vaccine development is proceeding and there also exist two classes of anti-influenza compounds. However these therapeutic modalities are neither fully effective nor widely enough available to fulfill global needs. In addition their potential usefulness against newly emergent strains is not known. Efforts are needed to develop novel agents against influenza virus, including broad-spectrum agents. Identification of small molecules that inhibit NS1 function either directly or by interfering with specific cellular pathways may be a key to increasing our defense against the virus.
We have miniaturized and optimized a cell based assay in which NS1 from influenza A is expressed in the budding yeast S. cerevisiae. NS1 is a multi-functional protein that counters the host innate immune response and facilitates viral versus cellular gene expression. Expression of NS1 causes a pronounced slow growth phenotype in yeast due to its intrinsic molecular activities. Small molecules that suppress the slow growth phenotype can be identified by a straightforward growth recovery assay using optical density (OD) as the measurement. The same yeast strain not expressing NS1 was used as positive control in the yeast growth recovery assay.
Hits resulting from this primary screen and other follow-up screens, were tested in four concentrations for this mammalian cell viability assay, using MDCK cells.
NIH Chemical Genomics Center [NCGC]
NIH Molecular Libraries Probe Centers Network [MLPCN]
Assay Submitter (PI): Daniel Engel, University of Virgina
Opaque-walled 96-well plates were seeded with […] MDCK cells per well in 100 uL medium and incubated overnight at 37 deg C. The compound was added to triplicate wells for each concentration tested and incubated for 48 h at 37 deg C. The plate was equilibrated for 30 min at room temperature and 100 uL CellTiter Glo reagent (Promega) added according to the manufacturer's protocol. The plate was shaken for 2 min and then incubated for 10 min at room temperature. Luminescence was recorded in an LMAX 384 reader (Molecular Devices) with integration time of 1 s.

Structure (SMILES)	viability
COc1ccc(-n2nc(C)c3c(-c4ccc(O)c(OC)c4)ccnc32)cc1	108%
COc1cc(-c2ccnc3c2c(C)nn3-c2cccc(F)c2)ccc1O	122%
COc1cc(-c2c(C#N)c(N)nc3c2c(C)nn3-c2ccc(C)cc2)cc(OC)c1OC	99.9%
CCOC(=O)c1cnc2c(c(C)nn2-c2ccc(F)cc2)c1-c1ccc(O)c(OC)c1	54.9%
COc1cc(-c2ccnc3c2c(C)nn3-c2ccc(F)cc2)ccc1O	65%
COc1cc(-c2c(C#N)c(N)nc3c2c(C)nn3-c2ccc(C)c(C)c2)ccc1O	99.3%
COc1ccc(-c2c3c(C)nn(-c4ccccc4)c3nc3[nH]c(=O)[nH]c(=O)c23)cc1OC	83.5%
COc1cc(-c2c(C#N)c(N)nc3c2c(C)nn3-c2ccc(C)c(C)c2)cc(OC)c1OC	90.8%
Cc1nn(-c2ccccc2)c2nc3[nH]c(=O)[nH]c(=O)c3c(-c3ccc4c(c3)OCO4)c12	72.3%
COc1ccc(-c2ccnc3c2c(C)nn3-c2ccc(F)cc2)cc1	114%
COc1cc(-c2c3c(C)nn(-c4ccccc4)c3nc3[nH]c(=O)[nH]c(=O)c23)ccc1O	101%
COc1cc(-c2c(C#N)c(N)nc3c2c(C)nn3-c2ccccc2)ccc1O	101%
COc1ccc(-c2ccnc3c2c(C)nn3-c2ccc(F)cc2)cc1OC	93.4%
COc1ccc(-c2c(C#N)c(N)nc3c2c(C)nn3-c2ccc(C)cc2)cc1OC	103%
COc1cc(-c2ccnc3c2c(C)nn3-c2cccc(C(F)(F)F)c2)ccc1O	114%
COc1ccc(-c2c(C#N)c(N)nc3c2c(C)nn3-c2ccc(Cl)cc2)cc1OC	103%
COc1cccc(-c2ccnc3c2c(C)nn3-c2ccc(F)cc2)c1	4.7% (active)

Structure (SMILES)	viability
COc1ccc(-c2c(C#N)c(N)nc3c2c(C)nn3-c2ccccc2)cc1OC	101%
COc1cc(-c2c3c(C)nn(-c4ccccc4)c3nc3[nH]c(=O)[nH]c(=O)c23)cc(OC)c1O	98.6%
Cc1nn(-c2ccc(F)cc2)c2nc(N)c(C#N)c(-c3ccc(O)c(O)c3)c12	86%
COc1ccc(-c2c3c(C)nn(-c4ccccc4)c3nc3[nH]c(=O)[nH]c(=O)c23)cc1O	102%
Cc1nn(-c2ccc(Cl)cc2)c2nc(N)c(C#N)c(-c3ccc(O)c(O)c3)c12	68.5%
COc1cc(-c2c(C#N)c(N)nc3c2c(C)nn3-c2ccc(Cl)cc2)cc(OC)c1OC	92.1%
COc1cc(-c2c(C#N)c(N)nc3c2c(C)nn3-c2ccc(F)cc2)cc(OC)c1OC	90.7%
Cc1nn(-c2ccccc2)c2nc(N)c(C#N)c(-c3ccc(O)c(O)c3)c12	105%
COc1cc(-c2c(C#N)c(N)nc3c2c(C)nn3-c2ccc(C)cc2)ccc1O	94%
COc1ccc(-c2c(C#N)c(N)nc3c2c(C)nn3-c2ccc(F)cc2)cc1OC	101%
COc1cc(-c2c(C#N)c(=O)[nH]c3c2c(C)nn3-c2ccccc2)ccc1O	85.2%
COc1cc(-c2ccnc3c2c(C)nn3-c2ccc(C(F)(F)F)cc2)ccc1O	118%
COc1cc(-c2c(C#N)c(N)nc3c2c(C)nn3-c2ccc(F)cc2)ccc1O	88%
COc1cc(-c2c(C#N)c(=O)[nH]c3c2c(C)nn3-c2ccccc2)cc(OC)c1OC	97.8%
COc1cccc(-n2nc(C)c3c(-c4ccc(O)c(OC)c4)ccnc32)c1	124%
Cc1ccc(-n2nc(C)c3c(-c4ccc(O)c(O)c4)c(C#N)c(N)nc32)cc1	94.7%
